Source: PubChem BioAssay (National Center for Advancing Translational Sciences (NCATS))
Shown is part of a subset that was picked to be rich in hits.
KDM5B inhibitor: KDM5B demethylase inhibition | Q9UGL1 | KDM5B demethylase, FDH-coupled NADH fluorescence (FDH is formaldehyde dehydrogenase) | Potency, µM (titrated, usually from 57.7 µM), most hits filed as inhibitors | 2.6% of 220,000 active | AID 1347165; active = well fitted inhibition curve with a large enough effect; note: nearly all actives have a fitted effect of over 70% in size
Target sequence (Q9UGL1 whole entry, looked up): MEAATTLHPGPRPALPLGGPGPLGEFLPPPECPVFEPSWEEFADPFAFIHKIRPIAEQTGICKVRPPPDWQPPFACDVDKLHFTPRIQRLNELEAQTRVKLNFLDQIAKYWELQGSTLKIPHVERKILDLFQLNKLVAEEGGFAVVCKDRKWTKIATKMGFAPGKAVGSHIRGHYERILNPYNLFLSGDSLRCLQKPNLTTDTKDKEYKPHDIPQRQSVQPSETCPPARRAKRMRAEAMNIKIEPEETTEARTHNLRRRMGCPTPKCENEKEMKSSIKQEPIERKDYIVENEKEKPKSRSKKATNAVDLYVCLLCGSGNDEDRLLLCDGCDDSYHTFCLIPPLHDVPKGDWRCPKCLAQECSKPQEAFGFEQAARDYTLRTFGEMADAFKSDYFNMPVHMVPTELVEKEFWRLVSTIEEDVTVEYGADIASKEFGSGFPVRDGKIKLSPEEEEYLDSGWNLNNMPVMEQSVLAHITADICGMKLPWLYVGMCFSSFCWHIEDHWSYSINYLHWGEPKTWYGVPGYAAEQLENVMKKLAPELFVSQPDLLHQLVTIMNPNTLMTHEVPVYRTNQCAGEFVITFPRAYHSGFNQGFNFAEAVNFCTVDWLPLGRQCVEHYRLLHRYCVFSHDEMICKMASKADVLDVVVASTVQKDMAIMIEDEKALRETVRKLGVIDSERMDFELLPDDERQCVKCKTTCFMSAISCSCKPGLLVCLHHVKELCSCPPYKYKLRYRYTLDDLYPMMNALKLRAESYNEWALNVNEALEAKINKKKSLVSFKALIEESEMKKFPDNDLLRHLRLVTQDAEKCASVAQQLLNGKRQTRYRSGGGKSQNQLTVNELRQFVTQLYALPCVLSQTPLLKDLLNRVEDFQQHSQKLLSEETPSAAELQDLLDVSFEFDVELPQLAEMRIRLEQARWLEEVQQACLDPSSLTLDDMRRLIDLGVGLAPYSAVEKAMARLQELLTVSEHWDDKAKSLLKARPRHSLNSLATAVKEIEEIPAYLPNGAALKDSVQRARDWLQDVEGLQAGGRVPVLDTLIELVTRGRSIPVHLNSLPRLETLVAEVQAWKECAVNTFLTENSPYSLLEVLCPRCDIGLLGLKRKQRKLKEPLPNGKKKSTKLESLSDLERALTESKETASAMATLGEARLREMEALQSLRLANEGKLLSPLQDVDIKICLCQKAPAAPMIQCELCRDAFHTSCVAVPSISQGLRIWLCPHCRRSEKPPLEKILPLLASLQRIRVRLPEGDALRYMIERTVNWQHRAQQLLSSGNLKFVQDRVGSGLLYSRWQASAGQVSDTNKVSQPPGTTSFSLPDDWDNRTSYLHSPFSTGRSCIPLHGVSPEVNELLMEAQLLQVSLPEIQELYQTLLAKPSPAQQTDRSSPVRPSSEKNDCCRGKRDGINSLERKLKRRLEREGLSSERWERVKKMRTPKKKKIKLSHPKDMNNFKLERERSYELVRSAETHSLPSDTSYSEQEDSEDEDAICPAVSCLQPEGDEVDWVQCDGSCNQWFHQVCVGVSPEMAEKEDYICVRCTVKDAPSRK
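Coupled FDH/NAD⁺ fluorescence readout. KDM5BΔAP 200 nM final; compound titration, 10 min RT preincubation; substrate mix 12.5 µM H3K4me3, 25 µM 2-OG, 50 µM Fe(II), 100 µM ascorbate, 0.25 mM NAD⁺, 0.25 U/mL FDH; ΔRFU over 30 min.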
A number is an active result; 0 = inactive.

SMILES	KDM5B inhibitor
N#Cc1ccc(COc2ccc(-n3cnnn3)cc2)c(F)c1	0
O=C(C1CCCN(c2nc3ncccc3o2)C1)N1CCCC1 (centres undefined)	25µM
CN(C)c1ccc(NC(=O)c2ccc3c(c2)N(C)C2CCCCN2C3=O)cc1 (centres undefined)	0
Cc1[nH]c(=S)sc1Cc1cccc(C(F)(F)F)c1	0
CN(C)C(=O)c1ccc2c(c1)N(C)C(CC(=O)Nc1ccc[nH]c1=O)CO2 (centres undefined)	0
CC(NC(=O)C1CCCO1)C(=O)N1CCN(c2ccccn2)CC1 (centres undefined)	25.1µM
Cc1noc(C)c1-c1cc2c(c(-c3cccc(CO)c3)c1)C(=O)N(C)C2=O	0
Cc1ccccc1CN1Cc2nc(-c3cnn(Cc4ccccc4)c3)ccc2OCC1=O	0
COC(=O)c1ccc(OC(=O)C2(c3ccccc3)CCC2)cc1	0
CCc1noc(-c2ccn3c(CNC(=O)c4cccc(F)c4)nnc3c2)n1	0
CC(=O)N1C=Cc2ccccc2C1CC(=O)Nc1ccc(S(=O)(=O)N2CCCCCC2)cc1 (centres undefined)	0
O=C1CC(c2ccccc2)N(C(=O)CNC(=O)c2[nH]nc3c2CCc2ccccc2-3)CCCCCN1 (centres undefined)	0
CCn1nc(C(=O)Nc2nc(C(C)(C)C)cs2)c2ccccc2c1=O	0
COCCC(=O)NC(C)C(=O)N1CCN(c2ccccn2)CC1 (centres undefined)	25.1µM
Cc1cc2cc(NS(=O)(=O)c3ccc(C(C)(C)C)cc3)ccc2[nH]1	0
COc1ccc(CNC(=O)CC2CCN(C(=O)c3ccc4nc(-c5ccc(C)cc5)oc4c3)CC2)cc1	0
O=C(NC1CCN(c2cc(-c3ccccc3)[nH]n2)C1)c1ccccc1 (centres undefined)	0
COc1ccc(C(=O)N[C@H]2CCN3C(=O)c4cc(Br)ccc4NC(=O)[C@@H]3C2)cc1	0
CCC1Oc2ccc(NC(=O)c3ccc(OC)c(OC)c3)cc2CN(Cc2ccc(Cl)cc2)C1=O (centres undefined)	28µM
Cc1nn(CC(=O)N2CCN(c3ccc(Cl)cc3)CC2)c(=O)c2nc(C(C)C)sc12	0
COc1ccc(OCC(=O)N2CCC(Cc3nc(-c4ccc(OC)cc4)no3)CC2)cc1	0
COc1ccccc1CC(=O)NC(C)C(=O)N1CCN(c2ccccn2)CC1 (centres undefined)	28µM
CCc1noc(-c2ccn3c(CNC(=O)C4CCCC4)nnc3c2)n1	0
Cc1nc2cccnc2n1CC1CCCN(S(=O)(=O)Cc2ccccc2Cl)C1 (centres undefined)	0
COc1ccc(C(CNC(=O)CN2CCNC(=O)C2)c2c[nH]c3ccccc23)cc1 (centres undefined)	0
SMILES	KDM5B inhibitor
CC(=O)c1ccc(CN2CCCCC2)c(OC(C)C)c1	0
O=C(c1n[nH]c2ccccc12)N1CCCC1c1nc(CCOCC2CC2)no1 (centres undefined)	0
Cc1ccc(NC(=O)C(=O)c2c(C)[nH]c3ccccc23)cc1	0
CCCCOc1ccc(CNC(=O)C2COc3ccc(OC)cc3C2)cc1 (centres undefined)	0
O=C(NCc1nnc2n1C(C(=O)NCc1ccc(F)cc1)CC2)c1ccccc1 (centres undefined)	0
COCCNc1ncccc1-c1cc(-c2ccccc2)nc2c(C)noc12	31.6µM
O=C(NCC1CC1)c1cc2n(n1)CC(c1ccc(Cl)cc1)OC2 (centres undefined)	0
c1ccc(-c2nnc3ccc(-c4ccoc4)nn23)nc1	32µM
CN(C)C[C@@H]1CN(c2ccncn2)C[C@H]1NC(=O)c1cccn1C	0
COc1cc(/C=C/C(=O)c2ccc(C(=O)O)s2)cc(OC)c1	0
O=C(NCC1CC1)c1cccc(OC2CN(Cc3ccc(OC(F)(F)F)cc3)C2)c1	0
O=c1[nH]c2ccc(-c3csc(NC4CCCC4)n3)cc2o1	0
O=C(O)C[C@@H]1CCN(S(=O)(=O)c2ccc(F)cc2)C[C@@H]1CC1=NCCc2cc(F)ccc21	20µM
O=C(Cc1c[nH]c2ncc(-c3ccccc3)cc12)NCCCn1ccnc1	39.8µM
O=C(NCCn1cc(SCC(=O)N2CCCCC2)c2ccccc21)c1cccc(C(F)(F)F)c1	0
COc1ccc(OC)c([S+](=O)([O-])c2nnn3c2nc(N2CCOCC2)c2ccccc23)c1	0
O=C1COc2ccc(Oc3ccccc3)nc2CN1CCOc1ccccc1	0
CCc1noc(-c2cccn3c(CNC(=O)Cc4ccc(C)cc4)nnc23)n1	25.1µM
CC1CC(Sc2ccc(C(F)(F)F)cn2)C(=O)O1 (centres undefined)	0
O=C(NC1CCN(C(=O)N2CC3CC(C2)[C@H]2CCCC(=O)N2C3)CC1)c1ccccc1 (some centres undefined)	0
Cc1ccc(-c2cc(Nc3cccc(C)c3C)nc(C)n2)cc1	0
CC(C)NC(=O)c1sc2ncccc2c1-n1cccc1	0
CCc1c(C)sc(NC(=O)Cc2ccccc2)c1C#N	0
CN(C)C(=O)C1CCCN(c2nc3ncccc3o2)C1 (centres undefined)	25µM
COc1ccc(CCNC(=O)C2CCN(C(=O)c3ccccc3C)CC2)cc1	0
SMILES	KDM5B inhibitor
CC(NC(=O)Cn1c(=O)c2c(ncn2C2CCCC2)n(Cc2ccccc2)c1=O)c1cccs1 (centres undefined)	0
O=C(CCc1cc(=O)[nH]o1)N[C@H](C1CCNCC1)C1CC(O)C1 (some centres undefined)	0
O=C(Nc1ccc(Cl)c(Cl)c1)c1cc2n(n1)CC(c1ccc(Cl)cc1)OC2 (centres undefined)	28µM
COCCC(C)NC(=O)Nc1ccc(C#N)cc1 (centres undefined)	0
CCn1ncc(CN2CCCC23CCN(c2ccc(C(F)(F)F)cn2)CC3)c1C	28µM
O=c1c2c(n(Cc3ccccc3)n1-c1ccccc1)CN(Cc1cccnc1)CC2	31.6µM
NS(=O)(=O)c1ccc(NC(=O)COc2ncnc3ccccc23)cc1	0
COC(=O)c1ccccc1NC(=O)N1CCC[C@@H](O)[C@H](NC(=O)c2ccc(OCCN3CCCC3)cc2)C1	0
Cn1ccc2c(C(=O)NCCc3cnc[nH]3)nc(-c3ccc(N4CCOCC4)cc3)cc21	0
Cc1cn2nnc(C(=O)N3CCC(C(=O)NCc4ccccc4)CC3)c2c(=O)[nH]1	0
Fc1ccc(Sc2ccncc2)cc1	0
Cc1cc(C)c(NC(=O)CSc2ncc(-c3ccc(F)cc3)o2)c(C)c1	0
CC(C)(Oc1nn(CCN2CCOCC2)c2ccccc12)C(=O)NCCCn1ccnc1	0
O=Cc1ccccc1-n1ccnc1	0
CCOC(=O)C1(Cc2ccc(F)cc2F)CCCN(C(=O)c2cccnc2SC)C1 (centres undefined)	0
COc1ccc(C(=O)C(C)OC(=O)C2CCCN2)cc1 (centres undefined)	0
CCOC(=O)c1ccc(NC(=O)C2CC(=O)Nc3nc(C)nn32)cc1 (centres undefined)	0
COc1ncc(-c2cc(C(=O)NCc3c(C)cc(C)[nH]c3=O)c3c(c2)N(C(C)C)CCO3)cn1	0
O=C(Nc1ccc(Cl)cc1C(F)(F)F)c1cccc(F)c1	0
Cc1ccc2nc(/C(C#N)=C/c3ccc(-c4ccc(C)c(Cl)c4)o3)[nH]c2c1	0
CCS(=O)(=O)N1CCCC(C(=O)NCc2ccncc2)CCNC(=O)CC1 (centres undefined)	0
Cc1nn2c(c1-c1ccccc1Oc1ccccc1)N(C(=O)COc1ccccc1)CCC2	0
CC(=O)Nc1cccc(-c2ccc3c(n2)CN(Cc2ccccc2)C(=O)CO3)c1	0
Cc1noc(-c2ccc(OCc3ccccc3F)cc2O)c1-c1ccc(Br)cc1	0
COc1ccccc1-c1cc(C(=O)NCCc2ccc(Cl)cc2)nc2c1cnn2C	79µM
COc1cccc(C2Cn3nnc(-c4nc(-c5cccc(Cl)c5)no4)c3CO2)c1 (centres undefined)	0
CCOC(=O)c1cc(OC(=O)c2cc(OC)cc(OC)c2)n(-c2ccccc2)n1	0
COc1ccc(N2CC(c3noc(-c4ccccc4OC)n3)CC2=O)cc1 (centres undefined)	0
CCOC(=O)C1(Cc2ccc(F)cc2)CCCN(C(=O)c2cc3nc(C)cc(C)n3n2)C1 (centres undefined)	32µM
